The source of these data is PubChem BioAssay (EPA / NIEHS).

Where “and” joins values, the source holds several entries; their conditions need not be identical. Equal entries are not always repeated. Results filed as inconclusive are left out. Some compounds were tested as several samples or in several runs, with calls that do not always agree. Calls of active or inactive are those of the source. The calls were made as follows, unless noted: active = hit-call score of the fitted dose curve at least 0.9, where 1 is the maximum; inconclusive = response in the unintended direction; inactive = score below 0.9.

Read-out in assay [1]: UDP glucuronosyltransferase (UGT1A6), UGT1A6 (gene 54578)
Kind of assay: LTEA_HepaRG_UGT1A6: Life Technologies and Expression Analysis (LTEA) Assay for UDP glucuronosyltransferase (UGT1A6) using HepaRG (AID 2283539; active = hit-call score of the fitted dose curve at least 0.9, where 1 is the maximum; inactive = score below 0.9). The settings on record: mRNA level, 48 h; actives raise or lower the signal. The method in brief: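 Expression was quantified by TaqMan qRT-PCR on Fluidigm arrays with ACTB/GAPDH/POLR2A normalization and bidirectional fitting against 0.5% DMSO. HepaRG cells (~100,000/well) were treated in duplicate for 48 h at eight half-log concentrations up to 100 uM in serum-free induction medium.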

Read-out in assay [2]: X-box binding protein 1 (XBP1), XBP1 (gene 7494)
Kind of assay: LTEA_HepaRG_XBP1: Life Technologies and Expression Analysis (LTEA) Assay for X-box binding protein 1 (XBP1) using HepaRG (AID 2283540; active = hit-call score of the fitted dose curve at least 0.9, where 1 is the maximum; inactive = score below 0.9). The following applies: mRNA level, 48 h; actives raise or lower the signal. The method in brief:
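XBP1 transcript by qRT-PCR (housekeeping-normalized: ACTB, GAPDH, POLR2A) after 48 h chemical treatment of HepaRG cells, 8-point half-log series topping at 100 uM, vehicle 0.5% DMSO. Gain and loss of signal fitted relative to DMSO.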

A short description of assay [3]: LTEA_HepaRG_LDH_cytotoxicity: Cytotoxicity Assessment in the Life Technologies and Expression Analysis (LTEA) Assay (AID 2283563).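 As to AC50: LDH activity released into spent culture medium as a marker of cell death.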 A digest of the protocol:
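LDH release into culture medium read after 48 h chemical treatment of HepaRG cells. Duplicate wells, eight-point half-log series topping at 100 uM, 0.5% DMSO vehicle and baseline.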

A short description of assay [4]: ATG_XTT_Cytotoxicity: Cytotoxicity Assessment in the Attagene TRANS-FACTORIAL HepG2 Assay (AID 2283584).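 As to AC50: cells exposed to compound for 24 h before reading; active means loss of viability signal versus DMSO baseline.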 A digest of the protocol:
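Viability endpoint from XTT after 24 h chemical exposure of reporter-transfected human HepG2 liver cells; signal loss fitted relative to DMSO negative control.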

In assay [5] the target is Cellular tumor antigen p53 (Homo sapiens) (UniProt P04637). Kind of assay: TOX21_p53_BLA_p2_ratio: Tox21 HCT-116 p53 Agonism Beta-lactamase Assay, Ratio, Phase 2 (AID 2283592). A digest of the protocol:
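Gain-of-signal p53 agonism was scored from the beta-lactamase FRET ratio (460/530 nm, 405 nm excitation) in HCT116 cells treated 16 h at 37C, 5% CO2, with DMSO serving as negative control and baseline.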

For assay [6] the target is unchanged. Kind of assay: TOX21_p53_BLA_p3_ratio: Tox21 HCT-116 p53 Agonism Beta-lactamase Assay, Ratio, Phase 3 (AID 2283596). The method in brief:
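HCT116 p53-bla cells (4000/well) given compound in DMSO (217-fold dilution) after 5 h, incubated 16 h at 37C. CCF4-AM substrate 2 h at room temperature; 460/530 nm emission ratio, gain fitted against DMSO.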

Assay [7] is described as follows: TOX21_p53_BLA_p4_viability: Viability Assessment in the Tox21 HCT-116 p53 Agonism Beta-lactamase Assay, Phase 4 (AID 2283597).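 Also: hits lower the luminescence signal meaning cytotoxicity.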 A digest of the protocol:
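Following a 16 h exposure at 37C, the treated HCT116 wells were first read for the FRET ratio. They were then lysed with CellTiter-Glo, and ATP luminescence was recorded after 30 min at room temperature.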

Assay [8] concerns the target Cellular tumor antigen p53 (Homo sapiens) (UniProt P04637). Kind of assay: TOX21_p53_BLA_p5_ratio: Tox21 HCT-116 p53 Agonism Beta-lactamase Assay, Ratio, Phase 5 (AID 2283599). A digest of the protocol: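 Beta-lactamase reporter ratio (blue 460 nm over green 530 nm, 405 nm excitation) after 2 h CCF4-AM loading, in HCT-116 cells exposed 16 h at 37 C to compounds pinned at 217-fold dilution. Increases relative to DMSO baseline scored.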

A short description of assay [9]: TOX21_p53_BLA_p2_viability: Viability Assessment in the Tox21 HCT-116 p53 Agonism Beta-lactamase Assay, Phase 2 (AID 2283591).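 Also: compound exposure lasted 16 h at 37 °C; actives lower the ATP signal meaning cytotoxicity.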 The method in brief: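 Cytotoxicity readout: CellTiter-Glo ATP luminescence, 30 min at room temperature, after the beta-lactamase read. Cells were HCT116 exposed 16 h at 37C to compounds pin-transferred at 217-fold dilution from DMSO stocks.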

Assay [10] in a line: TOX21_p53_BLA_p3_viability: Viability Assessment in the Tox21 HCT-116 p53 Agonism Beta-lactamase Assay, Phase 3 (AID 2283593).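 Also: cells exposed to compound for 16 h before reading.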 The method in brief: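 Cellular ATP was quantified by CellTiter-Glo luminescence, read after 30 min at room temperature. Beforehand, HCT116 cells (4000/well) received compound 5 h post-seeding, 217-fold diluted from DMSO, then incubated 16 h at 37C.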

Chain of Cellular tumor antigen p53 (Homo sapiens) (P04637 whole entry, looked up): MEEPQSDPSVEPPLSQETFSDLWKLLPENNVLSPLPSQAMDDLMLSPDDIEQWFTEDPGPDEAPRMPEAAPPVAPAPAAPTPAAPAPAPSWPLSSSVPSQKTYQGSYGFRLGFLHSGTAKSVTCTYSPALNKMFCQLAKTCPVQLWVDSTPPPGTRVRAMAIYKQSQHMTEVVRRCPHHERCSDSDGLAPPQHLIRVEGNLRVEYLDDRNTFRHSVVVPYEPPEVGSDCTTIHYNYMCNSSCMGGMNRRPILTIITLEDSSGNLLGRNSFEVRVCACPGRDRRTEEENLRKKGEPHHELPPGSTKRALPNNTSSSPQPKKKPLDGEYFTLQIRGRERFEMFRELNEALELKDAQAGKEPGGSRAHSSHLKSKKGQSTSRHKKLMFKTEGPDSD

As for `O=C(OCCOCCOC(=O)c1ccccc1)c1ccccc1`, the compound was called inactive in assay [1], in assay [2], in [3], in assay [4], in assay [5] and in assay [6]. The compound was classed as inactive in assay [7] and in assay [8].
In the case of `CCCCCCCCCCCCCC[N+](C)(C)C`, the AC50 in assay [4] is 36.8 µM (active); in assay [9], 49.1 µM (active) and 13.3 µM (active) and 33.7 µM (active); in assay [5], 43.8 µM (active) and 11.3 µM (active); in assay [6], 39.8 µM (active) and 14.6 µM (active); in [7], 52.4 µM (active) and 13.2 µM (active) and 35.4 µM (active); in [8], 31.2 µM (active) and 16.1 µM (active). In addition, the call in assay [4], in assay [5], in [6] and in assay [8] was inactive.
As to `Cc1cc(C)c(O)c(C)c1`, the call in assay [1], in [2], in assay [3], in assay [5], in assay [10] and in [6] was inactive. Also, the compound was classed as inactive in assay [7] and in [8].
As to `CCCOc1sc(C(=O)N2CCC(c3cc(CN)ccc3F)CC2)c(C)c1Br`, the compound was classed as inactive in [1], in assay [2] and in assay [3]. Further, the AC50 was 43.2 µM (active) in assay [9]; 80.1 µM (active) in [5]; 80.4 µM (active) in assay [6]; 31.7 µM (active) in assay [7]; 80.7 µM (active) in [8].
As to `N#C[C@@H]1CC(F)(F)CN1C(=O)CNC1CC2CCC(C1)N2c1ncccn1` (stereo partly specified), the compound was called inactive in [1], in assay [2], in [3], in assay [9], in assay [10] and in assay [7].
Regarding `OCCC(F)(F)C(F)(F)C(F)(F)C(F)(F)C(F)(F)C(F)(F)F`, the call in assay [1], in assay [2], in assay [3], in [4] and in assay [8] was inactive.
As to `CCc1nn(C2CCCCC2)c2cc(C3(C#N)CCC(C(=O)O)CC3)ccc12` (stereo unspecified), the result in assay [1], in [2], in [3], in assay [9], in assay [7] and in assay [8] was inactive. Also, the AC50 in assay [5] is 46.3 µM (active); in assay [6], 73.5 µM (active).
For `CC(O)C(=O)O` (stereo unspecified), the call in assay [4], in assay [5], in assay [6] and in assay [8] was inactive.
For `NC(=O)N(O)[C@@H]1C=C[C@H](Oc2cccc(Oc3ccc(F)cc3)c2)C1`, the AC50 is 75.8 µM (active) in assay [1]; 28.2 µM (active) in assay [2]; 73.5 µM (active) in [3]; 66.5 µM (active) in assay [5]; 84.2 µM (active) in [7]. Also, the compound was called inactive in assay [9], in assay [10], in assay [6] and in [8].
As to `CC(C)CCCCCCOC(=O)CCCCC(=O)OCCCCCCC(C)C`, the call in [1], in assay [2], in [3], in assay [9], in [5] and in assay [7] was inactive.
Take `Cc1ccc(S(=O)(=O)O)c(C)c1`: the compound was classed as inactive in [4], in [5], in assay [6], in [7] and in assay [8].
For the compound `CN(C)C=O`, the compound was called inactive in assay [1], in [2], in assay [3], in [4], in assay [5] and in assay [6]. For the same compound, the call in assay [7] and in assay [8] was inactive.
For the compound `O=C1OC2(c3ccccc31)c1cc(Br)c(O)c(Br)c1Oc1c2cc(Br)c(O)c1Br`, the result in assay [4], in assay [9] and in [7] was inactive.
For `C[C@@H]1C[C@H]2[C@@H]3CCC4=CC(=O)C=C[C@]4(C)[C@@]3(F)[C@@H](O)C[C@]2(C)[C@@]1(O)C(=O)COP(=O)(O)O`, the result in assay [1], in assay [2], in [3], in assay [4], in [5] and in assay [7] was inactive. The outcome in [8] was inactive.
Turning to `CC(C)(C)c1cc(C(C)(C)C)c(O)c(C(C)(C)C)c1`, in assay [1], the AC50 was 14.5 µM (active). In addition, the result in [2], in assay [3], in [9], in [5], in [6] and in [7] was inactive. Further, in assay [8], the result was inactive.
As for `CC[C@H](C)[C@@H](C(=O)O)n1sc2ccccc2c1=O`, the compound was classed as inactive in assay [1], in assay [2], in assay [3], in [5], in assay [6] and in assay [7]. Further, in [8], the result was inactive.
Consider `CCN(CC)CCNc1ccc(CNC=O)c2sc3ccc(OC)cc3c(=O)c12`, for which the AC50 is 72 µM (active) in assay [1]; 30.6 µM (active) in assay [2]; 80.1 µM (active) in assay [3]; 10.2 µM (active) in assay [5]; 18.7 µM (active) in assay [6]; 29 µM (active) in [8]. For the same compound, the call in assay [9] and in assay [7] was inactive.
With `Cc1cc(CCN2CCN(c3nsc4ccccc34)CC2)cc2c1NC(=O)CC2(C)C`, the AC50 in assay [1] is 79.5 µM (active); in [3] it was 76.8 µM (active); in [9] it was 60.5 µM (active); in assay [5] it was 71.6 µM (active); in [7], 74.3 µM (active). For the same compound, the compound was classed as inactive in [2], in [6] and in [8].
